From PubChem BioAssay AID449762 (Southern Research Specialized Biocontainment Screening …, 2010) come the findings set out here.

In all, about 330,000 compounds went through this assay and about 1,900 (0.58%) were called active. Not shown: some 4% with an inconclusive outcome. Not all results are given here. Results with a measured potency or affinity are listed apart. A number with no mark means an inactive call. Cut-off read from the data, not from the text of the source: inconclusive = inhibition above about 70% without an active follow-up result; inactive = below that.

The nature of the assay: M. tuberculosis growth inhibition, HTS (AID 449762).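 Note: bacterial growth assessed after seven days of incubation.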 Particulars: M. tuberculosis H37Rv growth inhibition, 7H9 media; at 25 µM; active compounds read high.
`Cc1ccc(C(=O)c2coc3ccc(O)cc23)cc1`: the inhibition (usually the change of the read-out against control, counted positive when it falls) was 2.44%.

With `C[C@@H](NC(=O)[C@@H]1Cc2ccccc2CN1)C(=O)Nc1ccc2c(c1)OCCO2`, the inhibition was 8.26%.

Turning to `COc1ccc(CNCCc2c(C)[nH]c3ccc(OC(F)(F)F)cc23)c(OC)c1`, the inhibition was 35.2%.

For the molecule `Cc1[nH]c2ccc(OC(F)(F)F)cc2c1CCNCc1cccc([N+](=O)[O-])c1`, the inhibition was 62.9%.

For the molecule `C(=NC12CN3CN(CN(C3)C1)C2)c1ccc2c(c1)OCO2`, the inhibition was -3.64%.

`COC(=O)C1=C(c2ccc(F)cc2OCc2ccccc2)C[C@@H]2CC[C@H]1N2C(=O)NCc1ccc(F)cc1`: the inhibition was -5.1%.

With `CC(Sc1nc(-c2ccccc2)nc2c1COC(C)(C)C2)C(=O)N1CCOCC1` (centres undefined), the inhibition was -20.2%.

For the molecule `O=c1c2cnn(-c3ccccc3)c2nc(-c2cccs2)n1-c1ccc(Br)cc1`, the inhibition was 1.78%.

In the case of `O=c1oc(-c2cccs2)nc2ccccc12`, the inhibition is -3.68%.

For `Cc1ccc(-n2c(C)cc(/C=N/NC(=O)c3ccc(CN4CCOCC4)cc3)c2C)cc1`, the inhibition is -0.81%.

`COc1cc(NC(=O)Cn2cnc(S(=O)(=O)N3CCOCC3)c2)cc(OC)c1OC`: the inhibition was -1.58%.

Regarding `O=C1c2ccccc2-c2cccnc21`, the inhibition was -8.77%.

Turning to `O=C1C(O)=C(O)C(=O)c2ccccc21`, the inhibition is -1.99%.

`CCC1CCCCN1C(=S)NCc1ccccc1` (centres undefined): the inhibition was -0.48%.

As to `CN(C)CCOc1cc(Cl)cc(Cl)c1`, the inhibition is 10%.

As to `Cc1nc2c(C(=O)N3CCN(c4ccccn4)CC3)cnn2c(C)c1Cc1cccc(Cl)c1`, the inhibition was 48.5%.

As for `O=C(NCc1cccnc1)/C(=C/c1ccc(-c2cccc(C(F)(F)F)c2)o1)NC(=O)c1ccccc1`, the inhibition is 11.6%.

Turning to `Cc1ccc(C(=O)N/C(=C\c2ccco2)C(=O)NCc2cccnc2)cc1`, the inhibition was -2.29%.

Regarding `CCOC(=O)N1CCN(C(=O)CSc2ccc(C(=O)OC)cc2[N+](=O)[O-])CC1`, the inhibition is -7.7%.

On to `Clc1ccccc1Cc1noc(CN2CCN(Cc3ccccn3)CC2)n1`, for which the inhibition is 2.36%.

Take `CC(C)(C)c1ccc(C(=O)NC2CCS(=O)(=O)C2)cc1` (centres undefined): the inhibition was 1.38%.

As to `Cc1ccc(C(c2c(C)nn(-c3ccccc3)c2N)c2c(C)nn(-c3ccccc3)c2N)cc1`, the inhibition was 23.1%.

As for `Cc1nn(-c2ccccc2)c(N)c1C(c1ccccc1)c1c(C)nn(-c2ccccc2)c1N`, the inhibition is 5.62%.

Consider `COc1ccc(OC)c(C(=O)COC(=O)CNC(=O)c2ccccc2)c1`, for which the inhibition was -2.57%.

Turning to `O=C(Nc1ccccc1)N1CCCN(c2c(Cl)cncc2Cl)CC1`, the inhibition is 2.69%.

Turning to `O=C(CN1CCN(Cc2ccccc2)CC1)N/N=C/C=C/c1ccccc1[N+](=O)[O-]`, the inhibition was 12%.

Take `O=C(CN1CCN(Cc2ccccc2Cl)CC1)N/N=C/C=C\c1ccccc1[N+](=O)[O-]`: the inhibition is 3.7%.

As to `CCSc1nnc(NC(=O)c2nc3nc(C)cc(C)n3n2)s1`, the inhibition is -7.36%.

For `Cc1ccccc1OCC(=O)OCC(=O)Nc1ccc2c(c1)OCCO2`, the inhibition was -7.86%.

In the case of `Cc1ccc2c(c1)c1ncnc(N3CCN(c4ccccc4)CC3)c1n2C`, the inhibition is 0.15%.

For the molecule `Cc1ccc2c(c1)c1ncnc(N3CCOCC3)c1n2C`, the inhibition was -0.66%.

For the molecule `CC(=O)Nc1ccc(-c2csc(Nc3ncccn3)n2)cc1`, the inhibition is 10.8%.

With `Cc1c(C(=O)N2CCN(c3ccccn3)CC2)cccc1[N+](=O)[O-]`, the inhibition is 3.8%.

`O=C(NNS(=O)(=O)c1ccccc1[N+](=O)[O-])c1ccc(O)cc1`: the inhibition is 13.9%.

Regarding `COC(=O)[C@]1(Cc2ccccc2)N[C@H](CN(C)C(=O)c2ccc(C)cc2)[C@@H]2C(=O)N(C)C(=O)[C@@H]21`, the inhibition was 2.73%.

On to `CCOc1ccccc1C1N=C(c2ccc(OC)cc2)CC(c2ccccc2O)N1` (centres undefined), for which the inhibition was 13%.

In the case of `CCC1(C)N=C(c2ccc3c(c2)OCO3)CC(c2ccccc2O)N1` (centres undefined), the inhibition is -5.31%.

For `COc1cccc2cc(C(=O)N3CCCCC3C)c(=O)oc12` (centres undefined), the inhibition was -7.25%.

As to `COC(=O)c1c(N)n(CCCN2CCOCC2)c2nc3ccccc3nc12`, the inhibition was 4.91%.

Regarding `COCCOC(=O)c1c(N)n(CCCN2CCOCC2)c2nc3ccccc3nc12`, the inhibition was 0.66%.

On to `Cc1[nH]c2ccccc2c1/C=N/NC(=O)CNC(=O)c1ccco1`, for which the inhibition is 1.49%.

`COCCn1c(=S)[nH]c2cc(C(=O)N3CCc4ccccc4C3)ccc2c1=O`: the inhibition is 5.9%.

As to `CC[C@H](C)[C@H](NC(N)=O)C(=O)NCCc1ccc(Cl)cc1Cl`, the inhibition is -2.03%.

As for `Cc1ccc(CNc2ccc3nnc(-c4ccccc4)n3n2)cc1`, the inhibition is -2.25%.

In the case of `Clc1ccc(CNc2ccc3nnc(-c4ccccc4)n3n2)cc1`, the inhibition was -9.56%.

Turning to `Cc1cc(C)n(CCOC(=O)C2C(C=C(Cl)Cl)C2(C)C)n1` (centres undefined), the inhibition is 6.12%.

Consider `CN(C)[C@@H]1C(=O)C(C(N)=O)=C(O)[C@@]2(O)C(=O)C3=C(O)c4c(O)cccc4[C@@](C)(O)[C@H]3C[C@@H]12`, for which the inhibition was 22.5%.

With `C=C1c2cccc(O)c2C(O)=C2C(=O)[C@]3(O)C(O)=C(C(N)=O)C(=O)[C@@H](N(C)C)[C@@H]3[C@@H](O)[C@H]12`, the inhibition was 69.5%.

For `CN(C)[C@@H]1C(=O)C(C(N)=O)=C(O)[C@@]2(O)C(=O)C3=C(O)c4c(O)cccc4[C@@](C)(O)[C@H]3[C@H](O)[C@@H]12`, the inhibition is 31.9%.

Take `CSC(=NC#N)N1CCN(c2c(C)cccc2C)CC1`: the inhibition was -2.97%.

Regarding `CC(C)CCNC(=O)C1CC(c2cccc(F)c2)=NO1` (centres undefined), the inhibition is -4.76%.

On to `O=C(NC1CCCC1)C1CCCN1S(=O)(=O)c1cccc2cccnc12` (centres undefined), for which the inhibition is -5.92%.

`CC1CCCC(NC(=O)C2CCN(C(=O)Nc3ccccc3)CC2)C1C` (centres undefined): the inhibition was -2.53%.

`CCC(C)[C@H](NC(=O)[C@H](Cc1ccccc1)n1c(=O)[nH]c2ccccc2c1=O)C(=O)N1CCC(C(=O)O)CC1` (some centres undefined): the inhibition was -6.06%.

Turning to `O=C(OCC(=O)N1CCCC1)c1cnc(Cl)c(Cl)c1`, the inhibition is 2.91%.

In the case of `COc1ccc(N2CCN(C(=O)C(C)(C)Oc3ccc(Cl)cc3)CC2)cc1`, the inhibition was 2.08%.

For the molecule `CCOc1ccc(C(C)=O)cc1COC(=O)c1cnc(Cl)c(Cl)c1`, the inhibition was -3.39%.

As to `O=C(OCC(=O)N1CCOCC1)c1cnc(Cl)c(Cl)c1`, the inhibition was -0.51%.

Regarding `O=C(COC(=O)c1cnc(Cl)c(Cl)c1)c1ccc(F)cc1`, the inhibition is 2.14%.

Consider `CC(C)(Oc1ccc(Cl)cc1)C(=O)OCC(=O)N1CCCC1`, for which the inhibition was -3.13%.

For `O=c1[nH]cc(S(=O)(=O)Nc2ccc3c(c2)OCO3)c(=O)[nH]1`, the inhibition is 7.53%.

Consider `COc1ccc2nc(N3C(=O)C(O)=C(C(=O)c4ccco4)C3c3ccccc3OC)sc2c1` (centres undefined), for which the inhibition was 0.62%.

On to `COc1cccc(C2CC(c3ccccc3OC)n3ncnc3N2)c1` (centres undefined), for which the inhibition was -5.17%.

Regarding `CC(=O)N/C(=C\c1ccccc1)C(=O)NC(C)C(=O)O` (centres undefined), the inhibition was -2.83%.

For the molecule `O=C(COC(=O)c1cc2ccccc2cc1O)Nc1cccnc1Cl`, the inhibition is -17%.

Turning to `C=CCNC(=O)N1CCc2[nH]c3ccc(F)cc3c2C1`, the inhibition is -1.16%.

As to `CC(OC(=O)Cc1n[nH]c(=O)c2ccccc12)C(=O)Nc1ccc(F)cc1Cl` (centres undefined), the inhibition is -10.4%.

For `Cn1c(C(=O)N(Cc2ccccc2)Cc2ccccn2)cc2sccc21`, the inhibition is -2.09%.

As to `Cc1cccc(C(=O)OCC(=O)Nc2ccccc2C(=O)NC2CC2)c1`, the inhibition was -11.3%.

`Cn1c(SCC(=O)c2ccc3c(c2)OCCO3)nnc1C(F)(F)F`: the inhibition was -5.9%.

With `O=C(/C=C/c1c(F)cccc1Cl)c1ccc(O)cc1`, the inhibition is -0.9%.

Take `O=C(/C=C/c1ccc[nH]1)c1ccc(F)cc1`: the inhibition was 2.02%.

As for `Cc1cc(C)n2c(Br)c(CSc3nc4ccccc4s3)nc2n1`, the inhibition was -0.87%.

With `CC(NC(=O)CSC(=S)N1CCCC1)c1ccc(S(N)(=O)=O)cc1` (centres undefined), the inhibition was -7.22%.

For the molecule `Cc1cc(/C=N/NC(=O)c2cccs2)c(C)n1-c1ccccc1`, the inhibition was 3.6%.

With `Cc1cc(/C=N/NC(=O)c2cccs2)c(C)n1-c1cnccn1`, the inhibition is 11.2%.

On to `Cc1ccc(C)c(OCC(=O)NNC(=O)CCN2CCN(c3ccccc3)CC2)c1`, for which the inhibition was 7.6%.

Take `COc1cccc(NC(=O)CSc2nnc(-c3cc(C)[nH]n3)n2N)c1`: the inhibition was 7.87%.

On to `CCc1cc2c(=O)c(-c3nc4ccccc4n3C)c(C)oc2c(CN2CCCCC2)c1O`, for which the inhibition is -5.94%.

As for `CCc1cc2c(=O)c(-c3cnn(-c4ccccc4)c3)c(C(F)(F)F)oc2c(CN(C)C)c1O`, the inhibition was 5.42%.

On to `CC1CN(C(=O)CCC(=O)N2CCN(c3cccc(C(F)(F)F)c3)CC2)c2ccccc2O1` (centres undefined), for which the inhibition was 9.11%.

For the molecule `COc1ccccc1NC(=O)N(Cc1ccccc1)C1=NCC(C)S1` (centres undefined), the inhibition is 6.61%.

Take `OC(CNCC1CCCO1)COc1ccc(OCC(O)CNCC2CCCO2)cc1` (centres undefined): the inhibition is 5.75%.

Take `CCOC(=O)c1c(C)n(C)c2ccc(OCC(O)CNCCc3ccccc3)cc12` (centres undefined): the inhibition was 15.2%.

With `COc1ccc(N2CCN(C(=O)c3sc4ncn(CC(=O)N5CCCCC5C)c(=O)c4c3C)CC2)cc1` (centres undefined), the inhibition was -4.52%.

Take `O=C(CSc1nc(-c2ccc(F)cc2)cs1)NCC1CCCO1` (centres undefined): the inhibition is -0.07%.

For the molecule `O=C(CSc1nn(-c2ccc(Cl)cc2)c(=S)s1)NCC1CCCO1` (centres undefined), the inhibition was 69.3%.

For `CCCCCCCCCCSc1n[nH]c(NC(C)=O)n1`, the inhibition was 4.39%.

Take `COc1ccc(OC)c(-c2csc(NC(=O)COC(=O)C3(C)CC3(Cl)Cl)n2)c1` (centres undefined): the inhibition was 8.7%.
